From the supplement of paper PMC10338343
± gives the standard deviation.

System: EfPiwi piRISC loaded with L1MC piRNA (26 nt)
Assay: pre-steady-state target cleavage rate (min^-1); auxiliary factor: none (no Gtsf1); guide: L1MC piRNA 5'p-UAACUAAAUACUAUGCAAGCUGUAGG; higher = faster piRNA-guided slicing of the target
How it was run: (§1)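 Cleave-'n-Seq measured uncleaved targets by sequencing after a transcribed, DNA-blocked target RNA library […] was mixed with 1 nM active affinity-purified piRISC holding one synthetic guide, with or without 500 nM GTSF1 partner protein, at 33 °C in HEPES–potassium acetate buffer for 0–8 or 0–960 min. Counts were normalised to depth and to weakly complementary targets, three trials were pooled, and k3 was capped at 0.0001 min^-1. A burst-and-steady-state fit gave the pre-steady-state cleavage rate.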

Row | Sequence | pre-steady-state target cleavage rate
1 | UCCUGGAUGUCGAUGGAUAGAAUUUAGUUA | < 0.0001
2 | UCCUGGAUGUGCUUGCAUACAUUUUAGUAA | < 0.0001
3 | UCCUGGUACAGGAUGCAUAGUAUUUUCAAA | < 0.0001
4 | UCCUGGAUGUCGAAGCUUAGUAUUUAGUAA | < 0.0001
5 | UCCUGGAUGUCGAACGUUAGUAAUUAGUAA | < 0.0001
6 | UCCUGGAUGAGCUUGCAUAGUUUUUAGAUA | < 0.0001
7 | UCCUGGAUGUCGAAGCAUAGGAUUUAGUUA | < 0.0001
8 | UCCUGGAUGUCGAAGGAUAGUAUUUUGUUA | < 0.0001

System: EfPiwi piRISC loaded with piRNA #1 (26 nt)
Assay: pre-steady-state target cleavage rate (min^-1); auxiliary factor: 500 nM Ephydatia muelleri Gtsf1; guide: piRNA #1 5'p-UGAGGUAGUAGGUUGUAUAGUAUCCA; MIWI and MILI are mouse PIWI proteins and EfPiwi is from a freshwater sponge; tags in brackets are library labels; higher = faster piRNA-guided slicing of the target
How it was run: as §1

Row | Sequence | pre-steady-state target cleavage rate
9 | GGAGAGGAUACUAUACAACCAACUAGCUCA | 0.00313 ± 0.0016
10 | GGAGACCUAUCUAUACCAACCUACUACCUCA | 0.00573 ± 0.0036
11 | GGAGACGAUACUAUUCAACGUACUACCUCA | 0.00355 ± 0.0011
12 | GGAGACGAUACAAUACAACCUAGUACCUCA | 0.00289 ± 0.0015
13 | GGAGACGAUACUAUCCAACCUACUACCUCA | 0.00717 ± 0.0028
14 | GGAGUGGAUACUAUACAACCUACAACCACA | 0.00247 ± 0.0019
15 | GGAGACCUUACUAUACAACCACUACCUCA | 0.0103 ± 0.0057
16 | GGAGACCUAACUGAUACAACCUACUACCUCA | 0.00745 ± 0.0044
17 | GGAGACGAUACUAUACAACCUAUCUACCUCA | 0.00473 ± 0.0019
18 | GGAGAGGAUACUAUACUACCUACUUCCUCA | 0.00269 ± 0.002
19 | GGAGACCUAACUAUACAACCUACUACCUUCA | 0.0285 ± 0.011
20 | GGAGUGGAUACUAUACAACCUACUAGGACA | 0.00314 ± 0.0029
21 | GGAGAGGAUACUUUACAACGUACUACCUCA | 0.00409 ± 0.0016
22 | GGAGAGGUUACUAUACAUCCUACUACCUCA | 0.00567 ± 0.0029
23 | GGAGAGGAUACUAUACAACGUACUUCCUCA | 0.00375 ± 0.0013
24 | GGAGUGGAUACUAUAGAACCUACUACCACA | 0.0024 ± 0.001

Row | Sequence | pre-steady-state target cleavage rate
25 | GGAGACCAUACUAUCACAACCUACUACCUCA | 0.0399 ± 0.014
26 | GGAGACGAUCCUAUACAACCUACUACCUCA | 0.0157 ± 0.0085
27 | GGAGAGGAUACUAUACAACCUUCUACGUCA | 0.00356 ± 0.0021
28 | GGAGACGAUACUAUACAACCUACUAGGUCA | 0.0052 ± 0.002
29 | GGAGACCAUACUAUACAACACUACUACCUCA | 0.00469 ± 0.0037
30 | GGAGACCUAUGAUAUGUACCUACUAUCCUCA | < 0.0001
31 | GGAGAGGUUACUAUACAACCUACUACCACA | 0.00331 ± 0.0014
32 | GGAGACGAUACUAUACUUCCUACUACCUCA | 0.0109 ± 0.0064
33 | GGAGACCUUACUAUACACCCUACUACCUCA | 0.00862 ± 0.0036
34 | GGAGAGGAUACUAAACAAGCUACUACCUCA | 0.00412 ± 0.0017
35 | GGAGACCUAACUAUACAACCUACUAUCUCA | 0.0057 ± 0.003
36 | GGAGAGGAUACUAUACAACCUUGUACCUCA | 0.00294 ± 0.0029
37 | GGAGUGGAUACUAUACAUCCUACUACGUCA | 0.0038 ± 0.0013
38 | GGAGUGGAUACUAUACAAACCUACUACCUCA | 0.0643 ± 0.023
39 | GGAGUGGAUACUAUACAACCUACAACCUCA | 0.00468 ± 0.0018
40 | GGAGACCUAACUAUACAAGCCUACUACCUCA | 0.00432 ± 0.0033
